# Laboratory results taken from PubChem BioAssay (NCATS).
# Inconclusive results are not listed. A number with no mark means an inactive call. The source made the active and inactive calls. The call rests on the fitted dose curve; in most records, active means well fitted curve in the direction sought with a large enough effect; inconclusive means small, poorly fitted or top-dose-only effect, or another doubt; inactive means no such curve, though single readings can be large; an effect the other way counts as inactive or inconclusive.
# Experiments:
# [1] = Quantitative High-Throughput drug screen in 47 multiple myeloma cell lines against the NCATS MIPE library collection: JIM1_ECACC cell viability assay (AID 1918964; further: potency means the concentration at half of the fitted maximal effect)
# Summary of the method: (§1)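 Primary qHTS used for cherry-picking: cells at 500/well, library compounds for 48 h (37C, 5% CO2), luminescent ATP assay.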
# [2] = Quantitative High-Throughput drug screen in 47 multiple myeloma cell lines against the NCATS MIPE library collection: INA6_PLB cell viability assay (AID 1918965; further: nearly all actives have a fitted effect of over 55% in size; further: potency means the concentration at half of the fitted maximal effect;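 on viability (% of control): 100% = DMSO-only wells and 0% = media-only wells without cells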)
# Summary of the method: (§2)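 Relative luminescence from CellTiter-Glo served as the viability signal, referenced to DMSO-treated (100%) and cell-free medium (0%) controls. Treatment lasted 48 hours at 37C with 500 cells per well.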
# [3] = Quantitative High-Throughput drug screen in 47 multiple myeloma cell lines against the NCATS MIPE library collection: H1112_PLB cell viability assay (AID 1918967; further: nearly all actives have a fitted effect of over 30% in size; further: potency means the concentration at half of the fitted maximal effect)
# Summary of the method: as §1
# [4] = Quantitative High-Throughput drug screen in 47 multiple myeloma cell lines against the NCATS MIPE library collection: Karpas25_ECACC cell viability assay (AID 1918968; further: nearly all actives have a fitted effect of over 35% in size; further: potency means the concentration at half of the fitted maximal effect;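 on viability (% of control): 100% = DMSO only wells and 0% = media only wells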)
# Summary of the method: as §1
# [5] = Quantitative High-Throughput drug screen in 47 multiple myeloma cell lines against the NCATS MIPE library collection: KMS12PE_JCRB cell viability assay (AID 1918972); further: nearly all actives have a fitted effect of over 30% in size; further: potency means the concentration at half of the fitted maximal effect;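 on viability: 100% = DMSO only wells and 0% = wells with media alone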
# Summary of the method: as §2
# [6] = Quantitative High-Throughput drug screen in 47 multiple myeloma cell lines against the NCATS MIPE library collection: NCIH929_DSMZ cell viability assay (AID 1918978); further: nearly all actives have a fitted effect of over 35% in size; further: potency means the concentration at half of the fitted maximal effect
# Summary of the method: (§3)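 Readout: median RLU from CellTiter-Glo after 5 min at room temperature. Preceding step was 48 h drug treatment of 500 cells/well at 37 °C, 5% CO2, with DMSO-only and media-only control wells.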
# [7] = Quantitative High-Throughput drug screen in 47 multiple myeloma cell lines against the NCATS MIPE library collection: MM1S_ATCC cell viability assay (AID 1918980); further: nearly all actives have a fitted effect of over 45% in size; further: potency means the concentration at half of the fitted maximal effect;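 on viability (% of control): 100% = wells with DMSO only and 0% = wells with media only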
# Summary of the method: as §3
# [8] = Quantitative High-Throughput drug screen in 47 multiple myeloma cell lines against the NCATS MIPE library collection: MM1R_ATCC cell viability assay (AID 1918981); further: nearly all actives have a fitted effect of over 35% in size; further: potency means the concentration at half of the fitted maximal effect
# Summary of the method: as §3
# [9] = Quantitative High-Throughput drug screen in 47 multiple myeloma cell lines against the NCATS MIPE library collection: KMS12BM_JCRB cell viability assay (AID 1918971); further: nearly all actives have a fitted effect of over 35% in size; further: potency means the concentration at half of the fitted maximal effect
# Summary of the method: (§4)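 Inhibition of cell viability is measured here. Each line was plated at 500 cells per well, treated with MIPE 4.0 drugs, kept 48 hours at 37C, then assayed for ATP content by CellTiter-Glo luminescence.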
# [10] = Quantitative High-Throughput drug screen in 47 multiple myeloma cell lines against the NCATS MIPE library collection: KMS20_JCRB cell viability assay (AID 1918973); further: nearly all actives have a fitted effect of over 45% in size; further: potency means the concentration at half of the fitted maximal effect;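 on viability (% of DMSO): 100% = DMSO only wells and 0% = media only wells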
# Summary of the method: as §1
# [11] = Quantitative High-Throughput drug screen in 47 multiple myeloma cell lines against the NCATS MIPE library collection: KMS27_JCRB cell viability assay (AID 1918970); details: KMS27 myeloma cells, CellTiter-Glo ATP viability, 48 h; viability (% of DMSO): at 45.8 µM (top of the series); further: nearly all actives have a fitted effect of over 30% in size; further: potency means the concentration at half of the fitted maximal effect;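 on viability (% of DMSO): 100% = DMSO-only wells and 0% = media-only wells without cells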
# Summary of the method: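 Luminescent ATP read-out (CellTiter-Glo, 5 min at room temperature) after 48 h compound exposure of 500 KMS27_JCRB cells per well; DMSO wells define full viability and media-only wells zero.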
# [12] = Quantitative High-Throughput drug screen in 47 multiple myeloma cell lines against the NCATS MIPE library collection: MMM1_PLB cell viability assay (AID 1918976); further: nearly all actives have a fitted effect of over 35% in size; further: potency means the concentration at half of the fitted maximal effect
# Summary of the method: as §3
# [13] = Quantitative High-Throughput drug screen in 47 multiple myeloma cell lines against the NCATS MIPE library collection: JIM3_ECACC cell viability assay (AID 1918963; further: nearly all actives have a fitted effect of over 35% in size; further: potency means the concentration at half of the fitted maximal effect;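 on viability, percent of control: 100% = DMSO-only wells and 0% = media-only wells without cells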)
# Summary of the method: as §2
# [14] = Quantitative High-Throughput drug screen in 47 multiple myeloma cell lines against the NCATS MIPE library collection: OCIMY1_PLB cell viability assay (AID 1918979); further: nearly all actives have a fitted effect of over 35% in size; further: potency means the concentration at half of the fitted maximal effect;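 on viability: 100% = DMSO-only wells and 0% = cell-free media-only wells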
# Summary of the method: as §3
# [15] = Quantitative High-Throughput drug screen in 47 multiple myeloma cell lines against the NCATS MIPE library collection: KMS26_JCRB cell viability assay (AID 1918975); further: nearly all actives have a fitted effect of over 45% in size; further: potency means the concentration at half of the fitted maximal effect;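 on viability (% of DMSO): 100% = DMSO-treated wells and 0% = wells with media only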
# Summary of the method: as §4
# [16] = Quantitative High-Throughput drug screen in 47 multiple myeloma cell lines against the NCATS MIPE library collection: MOLP8_DSMZ cell viability assay (AID 1918977); further: nearly all actives have a fitted effect of over 45% in size; further: potency means the concentration at half of the fitted maximal effect;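 on viability (% of control): 100% = DMSO-only wells and 0% = media-only wells without cells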
# Summary of the method: as §3
# [17] = Quantitative High-Throughput drug screen in 47 multiple myeloma cell lines against the NCATS MIPE library collection: KMS21BM_JCRB cell viability assay (AID 1918974); details: ATP luminescence, 48 h; viability: at 45.8 µM (top of the series)
# Summary of the method: as §1
# [18] = Quantitative High-Throughput drug screen in 47 multiple myeloma cell lines against the NCATS MIPE library collection: JJN3_DSMZ cell viability assay (AID 1918966; further: nearly all actives have a fitted effect of over 50% in size; further: potency means the concentration at half of the fitted maximal effect)
# Summary of the method: as §1
compound,measurement,setting,value
CCN(CC)CCCCNc1ncc2c(n1)N(C)C(=O)N(c1c(Cl)c(OC)cc(OC)c1Cl)C2,Potency,[1],inactive
same,Potency,[2],11.8 µM (active)
same,Potency,[3],16.6 µM (active)
same,Potency,[4],16.6 µM (active)
same,Potency,[5],inactive
same,Potency,[6],inactive
same,Potency,[7],4.69 µM (active)
same,Potency,[8],16.6 µM (active)
COC(=O)C=CC(=O)OC,Potency,[2],18.7 µM (active)
same,Potency,[4],1.48 µM (active)
same,Potency,[9],inactive
same,Potency,[10],2.64 µM (active)
same,Potency,[6],0.264 µM (active)
same,Potency,[7],1.66 µM (active)
same,Potency,[8],23.5 µM (active)
O=c1[nH]c(=O)n([C@H]2C[C@@H](O)[C@@H](CO)O2)cc1F,Potency,[1],18.7 µM (active)
same,Potency,[2],1.32 µM (active)
same,Potency,[3],4.69 µM (active)
same,Potency,[11],9.35 µM (active)
same,Potency,[9],20.9 µM (active)
same,Potency,[5],7.43 µM (active)
same,Potency,[12],18.7 µM (active)
same,Potency,[7],11.8 µM (active)
Nc1ccn(C2CO[C@H](CO)O2)c(=O)n1 (stereo partly specified),Potency,[13],3.32 µM (active)
same,Potency,[3],inactive
same,Potency,[4],inactive
same,Potency,[11],inactive
same,Potency,[9],0.833 µM (active)
same,Potency,[12],4.69 µM (active)
same,Potency,[6],inactive
same,Potency,[14],inactive
CC(C)(C)[C@H](NC(=O)c1ccc(N)c(Cl)c1)C(=O)N1CCC[C@@H]1C(=O)N[C@H](C#N)CC(=O)O,"viability, percent of control",[13],130% [at 3.51 µM]
same,viability,[3],116% [at 3.51 µM]
same,Potency,[11],1.05 µM (active)
same,viability (% of DMSO),[15],125% [at 3.51 µM]
same,viability (% of control),[16],110% [at 3.51 µM]
same,"viability, % of control",[6],122% [at 3.51 µM]
same,viability,[14],103% [at 3.51 µM]
same,viability (% of control),[7],120% [at 3.51 µM]
same,viability (% of control),[8],128% [at 3.51 µM]
CCCCC(=O)O[C@]1(C(=O)CO)[C@@H](C)C[C@H]2[C@@H]3CCC4=CC(=O)C=C[C@]4(C)[C@@]3(F)[C@@H](O)C[C@@]21C,Potency,[13],inactive
same,Potency,[4],0.0148 µM (active)
same,Potency,[11],11.8 µM (active)
same,Potency,[9],inactive
same,viability,[17],131% (active)
same,Potency,[12],inactive
same,Potency,[16],0.526 µM (active)
same,Potency,[14],inactive
c1cc(N[C@@H]2CCNC2)nc(-c2cnc3ccc(-c4cn[nH]c4)cn23)c1,Potency,[1],4.18 µM (active)
same,Potency,[2],0.935 µM (active)
same,Potency,[18],5.9 µM (active)
same,Potency,[3],11.8 µM (active)
same,Potency,[4],5.9 µM (active)
same,Potency,[11],2.64 µM (active)
same,Potency,[9],16.6 µM (active)
same,Potency,[10],11.8 µM (active)
same,Potency,[15],14.8 µM (active)
same,Potency,[16],2.96 µM (active)
same,Potency,[6],13.2 µM (active)
same,Potency,[14],inactive
same,Potency,[8],20.9 µM (active)
CC(=CC(=O)Nc1ccccc1C(=O)O)c1ccc2ccccc2c1,Potency,[1],0.59 µM (active)
same,Potency,[4],20.9 µM (active)
same,Potency,[17],inactive
same,Potency,[6],7.43 µM (active)
same,Potency,[14],inactive
same,Potency,[7],8.33 µM (active)
C[C@@H]1[C@H](C)CC[C@]2(C(=O)O)CC[C@]3(C)C(=CC[C@@H]4[C@@]5(C)C[C@@H](O)[C@H](O)[C@@](C)(CO)[C@H]5CC[C@]43C)[C@@H]12,Potency,[13],inactive
same,Potency,[3],inactive
same,Potency,[4],inactive
same,Potency,[11],inactive
same,Potency,[5],inactive
same,Potency,[10],inactive
same,Potency,[15],inactive
same,Potency,[16],inactive
same,Potency,[6],inactive
same,Potency,[14],inactive
same,Potency,[8],inactive
CCCCCCCN(CC)CCCC(O)c1ccc(NS(C)(=O)=O)cc1 (stereo unspecified),Potency,[18],inactive
same,Potency,[9],inactive
Cc1nc(NC(=O)N2CCC[C@@H]2C(N)=O)sc1-c1ccnc(C(C)(C)C(F)(F)F)c1,Potency,[2],14.8 µM (active)
same,Potency,[18],6.62 µM (active)
same,Potency,[4],5.26 µM (active)
same,Potency,[11],inactive
same,Potency,[9],10.5 µM (active)
same,Potency,[10],1.48 µM (active)
same,Potency,[17],inactive
same,Potency,[6],0.148 µM (active)
same,Potency,[14],0.0935 µM (active)
same,Potency,[7],3.32 µM (active)
same,Potency,[8],1.66 µM (active)
C[C@H](NC(=O)[C@@H](O)c1cc(F)cc(F)c1)C(=O)N[C@@H]1C(=O)N(C)c2ccccc2-c2ccccc21,Potency,[2],inactive
same,Potency,[18],inactive
same,Potency,[3],14.8 µM (active)
same,Potency,[4],inactive
same,Potency,[10],inactive
same,Potency,[15],inactive
same,Potency,[16],inactive
same,Potency,[14],inactive
Cc1cc(C(=O)NOCCO)c(Nc2ccc(I)cc2F)n(C)c1=O,Potency,[1],inactive
same,Potency,[18],4.69 µM (active)
same,Potency,[11],0.0026 µM (active)
same,Potency,[15],inactive
same,Potency,[6],0.0074 µM (active)
same,Potency,[14],inactive
same,Potency,[7],2.96 µM (active)
c1ccc2c(Oc3nc(Nc4ccc(N5CCOCC5)cc4)c4ncn(C5CCCCC5)c4n3)cccc2c1,Potency,[13],18.7 µM (active)
same,Potency,[3],inactive
same,Potency,[9],16.6 µM (active)
same,Potency,[16],inactive
same,Potency,[7],inactive
